Experimental data reported in PubChem BioAssay AID1851 (National Center for Advancing Translational Sciences (NCATS), 2009).
In all, about 16,000 compounds went through this assay and about 5,700 (36%) were called active. Roughly 24% stayed inconclusive and do not appear here. Calls follow the shape of the dose curve; as a rule, active = well fitted curve in the direction sought with a large enough effect; inconclusive = small, poorly fitted or top-dose-only effect, or effect the other way; inactive = no such curve, though single readings can be large or run the other way. The list shows a part of the results.

What follows are molecules tested against Cytochrome P450 1A2 (Homo sapiens) (UniProt P05177) (assay: Cytochrome panel assay with activity outcomes). Settings: recombinant CYP, pro-luciferin dealkylation, luminescence, p450-cyp1a2; series mostly up to 57.1 µM.
Sequence of Cytochrome P450 1A2 (Homo sapiens) (P05177 whole entry, looked up): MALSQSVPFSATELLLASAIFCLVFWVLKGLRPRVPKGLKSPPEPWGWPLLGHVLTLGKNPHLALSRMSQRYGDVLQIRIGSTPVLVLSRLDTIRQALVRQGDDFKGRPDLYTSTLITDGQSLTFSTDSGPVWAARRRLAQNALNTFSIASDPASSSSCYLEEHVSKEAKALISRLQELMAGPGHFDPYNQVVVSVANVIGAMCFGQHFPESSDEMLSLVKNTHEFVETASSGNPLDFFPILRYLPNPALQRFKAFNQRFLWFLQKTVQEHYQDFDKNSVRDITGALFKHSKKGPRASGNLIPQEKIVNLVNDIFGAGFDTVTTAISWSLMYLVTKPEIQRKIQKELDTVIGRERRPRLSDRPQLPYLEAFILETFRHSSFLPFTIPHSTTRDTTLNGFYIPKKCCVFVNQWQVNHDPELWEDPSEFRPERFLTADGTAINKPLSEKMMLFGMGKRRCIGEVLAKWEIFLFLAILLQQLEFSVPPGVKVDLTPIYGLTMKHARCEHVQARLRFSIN
% is scaled to controls: 0 for no effect and ±100 for the full control effect.

activity, negative = inhibition, inactive:
CCN1C(=O)[C@H]2[C@H]3[C@H](O)[C@H](O)C/C(=N/OC)[C@@H]3CC[C@@H]2C1=O -3.89% [at 11.4 µM], C#CCCCO/N=C1/C[C@@H](O)[C@@H](O)[C@@H]2[C@@H]3C(=O)N(CC)C(=O)[C@H]3CC[C@H]12 -27.8% [at 11.4 µM], c1ccc2c(CC3NCCN3)cccc2c1 -7.37% [at 11.4 µM], CC[C@@H](CS(=O)(=O)O)[N+](=O)[O-] -0.979% [at 11.4 µM], CO[C@@H]1COC(=O)[C@H](COCc2ccccc2)NC(=O)C/C=C\[C@@H](C)[C@H](OC)COC(=O)[C@@H](C)NC(=O)C/C=C\[C@H]1C 3.31% [at 11.4 µM], COC(=O)C/C=C\[C@@H](C)[C@@H](/C=N\O[C@@H](C)c1cc(-c2c(C)cc(C)cc2C)no1)OC -3.54% [at 11.4 µM], O=C(O)c1cscc1Cc1cccs1 -18.8% [at 11.4 µM], CC(C)=CCC/C(C)=C/CO/N=C1/C[C@@H](O)[C@@H](O)[C@@H]2[C@@H]3C(=O)N(C(C)(C)C)C(=O)[C@H]3CC[C@H]12 -9.03% [at 11.4 µM], CN1CCC(=C2c3ccccc3CCc3sccc32)CC1 -6.82% [at 25.6 µM], COc1cc2c3cc1Oc1cc(ccc1O)C[C@@H]1c4c(cc(OC)c(O)c4Oc4ccc(cc4)C[C@H]3[N+](C)(C)CC2)CC[N+]1(C)C -5.47% [at 11.4 µM], CN(C)CCn1c(CO)nc2c1c(=O)n(C)c(=O)n2C -6.02% [at 11.4 µM], CC1=NCC[N@@+]1(CCc1ccccc1)Cc1ccccc1 -17.6% [at 11.4 µM], Cn1c(N)c(N=Nc2ccc(S(N)(=O)=O)cc2)c(=O)n(C)c1=O -12.8% [at 2.29 µM], CO[C@H]1COC(=O)C/C=C\[C@H](C)[C@@H](NS(=O)(=O)c2ccc(C)cc2)COC(=O)CCC[C@@H]1C 1.16% [at 11.4 µM]

AC50, active:
CCc1noc(N)c1C(=O)Nc1ccc(F)c(Cl)c1 4.47 µM, CC(C)Nc1cc(C(F)(F)F)nc(-c2ccccn2)n1 1.58 µM, c1cc(NC2CC2)nc(-c2ccoc2)n1 0.251 µM, COCCNc1ncnc2ccc(-c3ccoc3)cc12 15.8 µM, COn1c(SCc2ccc(C)cc2C)nc2ccccc2c1=O 8.91 µM, CN(C)c1ccc(-c2cncnc2NCCc2cnc[nH]2)cc1 1.26 µM, Nn1nnc2ccccc21 12.6 µM, CC(C)(C)NC(=O)CSC(=Nc1ccc(F)cc1)NC#N 2.51 µM, CCCCCCCCCCCCC/C=C\[C@@H](O)[C@H](CO)NC(C)=O 20 µM, CCCn1nc2cc(C(=O)NCc3ccc(C)cc3)ccc2c1OC 14.1 µM, CSc1nc(Sc2cccc(Cl)c2)c2ccccc2n1 0.355 µM, O=C(c1cn(-c2ccccc2)nc1-c1cccs1)N1CCOCC1 15.8 µM, c1cncc(CNc2ncncc2-c2ccc3c(c2)OCO3)c1 0.398 µM, COc1cc(C)nc(N2CCCC(C(=O)Nc3cc(Cl)ccc3OC)C2)n1 (stereo not drawn) 3.55 µM, COc1ccc2c(c1[N+](=O)[O-])CCC/C2=N/OC(=O)c1cccc2ccccc12 0.794 µM, Cc1oc(-c2ccccc2)cc1C(=O)Nc1ccc(N(C)C)cc1 1.41 µM, OC[C@@H](O)COc1cccc2ccccc12 0.631 µM, O=C(Cn1cnc([N+](=O)[O-])n1)N/N=C/c1ccccc1O 4.47 µM, C/C(CC(=O)Nc1cc(C)ccn1)=N\NC(=O)COc1cccc(C)c1 14.1 µM, CN(C)c1ccc(-c2nc3n(n2)C(c2cccnc2)C2=C(CC(C)(C)CC2=O)N3)cc1 (stereo not drawn) 3.16 µM, O=C(Oc1ccccc1[N+](=O)[O-])c1cccnc1 20 µM, S=C(CSc1ccccc1)Nc1cccc2ccccc12 1.26 µM, CCC(=O)c1ccc2c(c1)N(CCCN(C)C)c1ccccc1S2 0.631 µM, Cc1nc2cnc(Oc3cccc(Cl)c3)nc2n(CCC#N)c1=O 15.8 µM, O=C1/C(=C/c2cccnc2)SC(=S)N1Cc1ccco1 0.501 µM, Cc1cccc(Cn2cnc3c(NS(C)(=O)=O)c(C)c(C)cc32)c1 3.16 µM, COc1cccc(-c2ccc3ncnc(NCCNC(C)=O)c3c2)c1 3.16 µM, COc1ccc2[nH]cc(CCNc3cc(-c4ccc(C(=O)N(C)C)cc4)ncn3)c2c1 20 µM, Cc1cc2cc(C)c3nnc(SCC(=O)NCc4ccc5c(c4)OCO5)n3c2cc1C 20 µM, CCOC(=O)c1cc2c(=O)n3ccccc3nc2n(CCCOC)c1=NC(C)=O 12.6 µM, Cc1cc(=O)oc(C)c1C(=O)NCc1cccnc1 4.47 µM, O=C(Nc1ccccc1C(=O)NCCc1ccccc1)c1ccco1 5.01 µM, CC1CCN(C(NC(=O)c2ccco2)C(=O)c2ccccc2)CC1 (stereo not drawn) 14.1 µM, COC(=O)c1c(NC(=O)CC2Nc3ccccc3NC2=O)sc(C)c1C (stereo not drawn) 10 µM, CCC(C)c1ccc(Nc2ncccc2C#N)cc1 (stereo not drawn) 5.01 µM, COc1cccc(-c2[nH]nc3c2C(c2ccsc2)C(C#N)=C(N)O3)c1 (stereo not drawn) 1.12 µM, Cc1cnc(CNc2nc(-c3ccoc3)nc3ccccc23)cn1 2 µM, O=C(N/N=C/c1cccc(F)c1)c1csc2c1CCCC2 4.47 µM, CC(=O)NCCC(=O)Nc1sc2c(c1-c1nc3ccccc3[nH]1)CCCC2 7.08 µM, CN(C)c1ccc(-c2cncnc2Nc2ccccc2)cc1 0.398 µM, O=C(Cc1ccccc1I)Nc1ccccc1 12.6 µM, C=CCNc1nc(-c2ccc(Cl)cc2)cs1 2.24 µM

AC50, inactive:
COc1cccc(/C(O)=C2/C(=O)C(=O)N(Cc3cccnc3)C2c2ccco2)c1 (stereo not drawn), Cc1cnc(CNc2ncncc2-c2c(C)noc2C)cn1, N=c1ccn2c(n1)O[C@@H]1[C@@H](O)[C@H](CO)O[C@H]12, COc1ccc2c(C=Nc3c(C)n(C)n(-c4ccccc4)c3=O)c(O)n(Cc3ccco3)c(=O)c2c1, CCCCOc1ccc(CN2CCC(O)CC2)cc1, COc1ccc(C(=O)N2CCC3(CCN(Cc4ccccc4OC)CC3)CC2)cc1, NC/C=C\C(=O)O, O=C(c1cnccn1)N1CCC2(CC1)CN(Cc1cc(C(F)(F)F)cc(C(F)(F)F)c1)C2, CC(C)(C)c1nnc(NC(=O)c2cc(-c3ccccc3)nc3ccccc23)s1, CN(c1ccc(C(=O)NC2CC3CCC2C3)cc1)S(C)(=O)=O (stereo not drawn), CC(C)(C)NC(=O)C(c1ccccn1)N(C(=O)C1CSC(=O)C1)c1ccc(F)cc1 (stereo not drawn), CC1=NN(c2ccc(C)cc2C)C(=O)C1C(c1ccccc1)C1C(=O)N(c2ccc(C)cc2C)N=C1C (stereo not drawn), COC(=O)CSc1nnc(C)n1-c1cccc(OC)c1, COc1ccc(C2C(=O)N(CCc3ccccc3)CC(=O)N2C2CCCC2)cc1 (stereo not drawn), Cc1cccc(C(=O)N/N=C/c2ccc(OCC(=O)N3CCCCC3)cc2)c1, CCC(Sc1nc2cc3c(cc2c(=O)n1Cc1ccco1)OCO3)C(=O)Nc1ccccc1OC (stereo not drawn), Cc1ccc(C)c(S(=O)(=O)NC(CC(C)C)C(=O)O)c1 (stereo not drawn), COc1ccc(CNC(C)(C)C)cc1Cl, O=C(Nc1ccc(S(=O)(=O)N2CCOCC2)cc1)c1ccc(CN2CCc3ccccc3C2)cc1, COc1cc(-c2nnc(-c3ccc(N4CCOCC4)cc3)o2)cc(OC)c1OC, Cc1ccc(/S(C)=N/S(=O)(=O)c2ccc(C)cc2)cc1 (stereo not drawn), Cc1ncc([N+](=O)[O-])n1CC(C)O (stereo not drawn), CN1[C@@H]2CC[C@H]1CC(OC(=O)c1c[nH]c3ccccc13)C2 (stereo partly drawn), C[C@@H](C(=O)Nc1ccc2ccccc2c1)[C@@H]1C[C@@]1(C)[C@@H](NC(=O)Oc1ccc(F)cc1)c1ccccc1, COC(=O)[C@@]1(Cc2ccccc2)[C@H]2c3cc(C(=O)N4CCCC4)n(CCc4ccccn4)c3C[C@H]2CN1C(=O)c1ccccc1, CCCN(C(=S)Nc1ccccc1)C1CCS(=O)(=O)C1 (stereo not drawn), O=C(Nn1cnc2ccccc2c1=O)c1ccc(F)cc1Cl, O=C(Nc1ccccc1)C(Cc1ccccc1)NC(=O)C12CC3CC(CC(C3)C1)C2 (stereo not drawn), CN1C(=O)CC[C@@H]1c1cccnc1, CC1(C)Cc2c(sc3nc(SCC(=O)NCc4ccccc4)n(-c4ccccc4)c(=O)c23)CS1, CC(=O)CC(=O)[C@@]1(O)CC[C@@H]2[C@@H]3C=C(C)C4=CC(=O)CC[C@@H]4[C@H]3CC[C@]21C, CN1CCC(N(C)C(=O)CCc2nc3ccccc3c(=O)[nH]2)CC1, CS(=O)(=O)N1CCC2(CCN(C(=O)Nc3cccc(C#N)c3)CC2)CC1, C=CCSc1ccsc1C(=O)O, O=C(O)CNC(=O)[C@@H](CS)Cc1ccccc1, C[C@@](N)(Cc1ccc(O)cc1)C(=O)O, COc1ccc(C(C(=O)NC2CCCC2)N(Cc2ccc(F)cc2)C(=O)c2ccn[nH]2)cc1OC (stereo not drawn)
